Assay results from the supplement of paper PMC5734697.

Each compound was assayed on Caenorhabditis elegans (assay: growth (movement index) relative to DMSO control, secondary screen (log2 fold change); higher = more growth (less anthelmintic activity)). Settings: 10 µM, 5 days, 20 °C, stage: L1 start.
Experimental: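 C. elegans growth assay: synchronised L1 larvae (~20 per well) in S-complete medium with HB101 E. coli were grown in 96-well plates with Pathogen Box compound at 10 µM (1% DMSO) for 5 days at 20 °C. Motility/growth was quantified by whole-plate movie imaging (INVAPP/Paragon movement index). The score is the log2 fold change of the median movement of 5 replicate wells (on different plates) relative to DMSO-only wells. The secondary screen retested the top 20 hits with the same library material (n = 5, 10 µM).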

| Structure (SMILES) | growth (log2) |
| --- | --- |
| CCc1nn(C)c(C(=O)NCc2ccc(Oc3ccc(C)cc3)cc2)c1Cl | -10.6 |
| CC1(C)OB(O)c2ccc(C3=NOC(c4cc(Cl)c(F)c(Cl)c4)(C(F)(F)F)C3)cc21 (configuration not stated) | -0.316 |
